The values below come from PubChem BioAssay (NCI).

The panel holds about 83,000 compounds, 20% with a hit somewhere; the sample as a whole holds those more often.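 Interpretation: 100, growth as untreated; towards 0, rising growth inhibition; 0, no net growth; 0 to -100, cell death. Compounds scoring below 10 were considered active.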 Values without a mark were called inactive. Active and inactive are the calls of the source.

The test system of the assay is MDA-MB-468 breast. In words: NCI-60 one-dose screen, 48 h (100 = growth as untreated, 0 = no growth, -100 = all killed). To be noted: 10 µM unless noted.

For `Cc1ccc(S(=O)(=O)N2CCc3ccc(O)c4c3C2Cc2ccc3c(c2-4)OCO3)cc1` (stereo not drawn), the growth is 1.75% (active). With `COc1ccc2c(c1)c(-c1nnc(N)nc1-c1cn(C)c3ccccc13)cn2C`, the growth is 78.8%. Regarding `CC(=O)Oc1c(C)c(C)c2c(c1C)CCC(C)(CC(=O)OCCCCCCCCCCC[P+](c1ccccc1)(c1ccccc1)c1ccccc1)O2` (stereo not drawn), the growth is -55.7% (active).

In the case of `COc1ccc2oc(-c3ccc(Cl)cc3)c(N3CCN(C)CC3)c2c1`, the growth was -53.5% (active). Then `Cc1cccc(Cc2cnc(NC(=O)c3ccc4nnsc4c3)s2)c1`, with 94.8%.

Take `COc1cc(C2C(C#N)=C(N)Oc3cc4c(cc32)OCO4)cc2c1OCO2` (stereo not drawn): the growth is -8.15% (active). Then `COc1cnc2c(c1)C(=O)c1c-2n(CCCN2CCCC2)c(=O)c2cc([N+](=O)[O-])ccc12`, with -41.1% (active); and `Cc1oc(-c2ccc(Cl)cc2)nc1C1=NN(C(=O)c2ccncc2)C(c2ccccc2)C1` (stereo not drawn), with 108%; and `Cc1ccc(Oc2c(/C=N/NC(=O)Cn3c(=O)sc4ccccc43)c(C)nn2-c2ccccc2)cc1`, with 41%. As to `COc1cc(C(=O)N2CCN(c3ccccc3)CC2)c2ccccc2n1`, the growth is 5.08% (active). The figure for `O=C1NCCC12CCN(c1c(Cl)cncc1-c1ccc(O)cc1)CC2` is 84.3%; for `Oc1ccc(N=Nc2ccc(N=Nc3ccccc3)cc2)cc1` it is 83.1%.

As to `c1cn2c(ccc3nc(-c4cn[nH]c4)c4c(c32)CCCC4)n1`, the growth was 42%. As for `CCOC(=O)c1cc2c(=O)oc3ccccc3c2oc1=O`, the growth is 88.2%. Then `C[C@]12CC[C@@H]3c4ccc(O)c([N+](=O)[O-])c4CC[C@H]3[C@@H]1CCC2=O`, with 71%; and `Cc1cc(Cl)nc(N(CCCNc2ccnc3cc(Cl)ccc23)Cc2ccco2)n1`, with 0.466% (active). The figure for `C#Cc1nc(C(C)=O)cs1` is 90.5%; for `Clc1ccc2c(NCCCn3ccnc3)c3oc4ccc(Cl)cc4c3nc2c1` it is 31.3%; for `CC(C)CCN(CCC(C)C)CC(O)c1cc2c(c3ccccc13)CCCC2` (stereo not drawn) it is 54%. In the case of `O=C1/C(=C/c2ccc(O)c(O)c2)COc2ccc(-c3ccccc3)cc21`, the growth is 6.16% (active).

Turning to `Cc1cc2nc3c4ccc(Br)cc4n(CCN(C)C)c3nc2cc1C`, the growth is -6.68% (active). The figure for `COc1ccc2c(c1)c(-c1nc(-c3ccc4ccccc4c3)cs1)cn2C` is 10.4%; for `O=C(Nc1ccc(NS(=O)(=O)c2ccc(F)cc2)cc1)C12CC3CC(CC(C3)C1)C2` it is 96.5%. For `COc1ccc(-c2nc3sc(-c4ccccc4)cn3n2)cc1`, the growth was 18.7%.

`Cc1ccc(NC(=O)c2sc3nc(C)c(Br)c(C)c3c2N)cc1`: the growth was 66.6%. For `COC(=O)c1ccc2c(c1)nc(-c1cc3ccccc3[nH]c1=O)n2-c1cc(C(C)(C)C)[nH]n1`, the growth is 101%.

For the compound `CN(C)c1ccc(Cc2ccc(N(C)C)cc2Cl)c(Cl)c1`, the growth was 88.7%. Turning to `O=C(Nc1ccc(F)cc1)c1cc(-c2ccc(F)cc2F)ccc1O`, the growth is -7.21% (active). The figure for `O=C(CCn1cnc2c(cc(-c3ccccc3)n2-c2ccccc2)c1=O)Nc1ccc(F)cc1` is 78%; for `O=C(/C=C/c1ccc(Cl)cc1)c1ccc(Nc2nc(NCCO)nc(N3CCOCC3)n2)cc1` it is 69.4%. The figure for `O=c1oc2ccc(Br)cc2c(=O)n1-c1ccc(Br)cc1F` is -11.7% (active). As for `O=c1oc2c(Br)cc(Br)cc2cc1-c1cc(-c2ccc(-c3cc(-c4cc5cc(Br)cc(Br)c5oc4=O)nc(-c4cc5cc(Br)cc(Br)c5oc4=O)c3)cc2)cc(-c2cc3cc(Br)cc(Br)c3oc2=O)n1`, the growth is 117%. Then `C=C1CCC2C3(C)COC(c4ccc(NC(C)=O)cc4)OC3CCC2(C)C1C/C=C1/C(=O)OCC1O` (stereo not drawn), with 19.3%; and `FC(F)(F)c1cc(Nc2ccc3c(OCCCN4CCOCC4)cccc3n2)ccc1Cl`, with 38.3%. The figure for `C=CC(=O)N1CCC[C@@H](n2nc(-c3ccc(Oc4ccccc4)cc3)c3c(N)ncnc32)C1` is -17.5% (active); for `CC(=O)NCC(=O)N1[C@@H]2CC[C@H]1c1ccc(Nc3ncc(C(F)(F)F)c(NC4CCC4)n3)cc12` it is 72% [2.5 µM]. Then `O=[N+]([O-])c1ccc(O)cc1Br`, with 106%; and `COc1ccc(C2[C@@H](Cl)C(=O)N2c2cc(OC)c(OC)c(OC)c2)cc1Cl` (stereo partly drawn), with 2.32% (active).
